# According to publication PMC7862700, “An all-to-all approach to the identification of sequence-specific readers for epigenetic DNA modifications on cytosine”:
# Columns and labels:
# Test in all cases: DAPPL (digital affinity profiling via proximity ligation, sequencing); 10 mM Tris-HCl pH 7.5, 50 mM NaCl, 1 mM DTT, 4% glycerol, room temperature, 30 min; GST-TFs on glutathione beads, 16-mer random dsDNA library, 0.1% formaldehyde crosslink after washing; high values mean tight binding
# Details in all cases: protein: recombinant; tags: N-terminal GST; dsDNA, one strand shown
# FLI1 = target: T1, FLI1 (Homo sapiens, UniProt Q01543 1-452)
# T1 sequence: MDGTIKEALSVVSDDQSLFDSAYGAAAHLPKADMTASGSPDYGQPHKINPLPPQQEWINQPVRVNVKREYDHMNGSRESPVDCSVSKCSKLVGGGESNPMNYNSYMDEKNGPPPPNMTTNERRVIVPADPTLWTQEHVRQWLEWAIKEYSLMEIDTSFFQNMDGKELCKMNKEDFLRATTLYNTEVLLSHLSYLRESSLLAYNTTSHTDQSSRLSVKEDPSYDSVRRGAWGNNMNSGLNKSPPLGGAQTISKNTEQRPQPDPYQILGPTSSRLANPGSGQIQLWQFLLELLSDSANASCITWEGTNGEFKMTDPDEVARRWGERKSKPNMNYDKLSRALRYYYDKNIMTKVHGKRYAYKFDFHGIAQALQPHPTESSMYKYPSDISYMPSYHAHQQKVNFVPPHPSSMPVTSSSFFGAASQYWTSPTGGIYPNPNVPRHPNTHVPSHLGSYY
# In short: (§1)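 After expression in yeast as GST fusions, human transcription factors were bound to glutathione beads, DNA-barcoded and mixed with a tag-only sample. The pools were incubated with 200 nmole of a 16-mer random double-stranded DNA library in Tris/NaCl/DTT/glycerol buffer (30 min, room temperature), washed and crosslinked with 0.1% formaldehyde. Proximity ligation with BsaI/T4 ligase ran for 1 h at 37 °C, before PCR amplification and sequencing on an Illumina NextSeq500. Binding signal is a hexamer's read frequency for a factor divided by its frequency for the tag-only sample.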
# ELK1 = target: T2, ELK1 (Homo sapiens, UniProt P19419 1-428)
# T2 sequence: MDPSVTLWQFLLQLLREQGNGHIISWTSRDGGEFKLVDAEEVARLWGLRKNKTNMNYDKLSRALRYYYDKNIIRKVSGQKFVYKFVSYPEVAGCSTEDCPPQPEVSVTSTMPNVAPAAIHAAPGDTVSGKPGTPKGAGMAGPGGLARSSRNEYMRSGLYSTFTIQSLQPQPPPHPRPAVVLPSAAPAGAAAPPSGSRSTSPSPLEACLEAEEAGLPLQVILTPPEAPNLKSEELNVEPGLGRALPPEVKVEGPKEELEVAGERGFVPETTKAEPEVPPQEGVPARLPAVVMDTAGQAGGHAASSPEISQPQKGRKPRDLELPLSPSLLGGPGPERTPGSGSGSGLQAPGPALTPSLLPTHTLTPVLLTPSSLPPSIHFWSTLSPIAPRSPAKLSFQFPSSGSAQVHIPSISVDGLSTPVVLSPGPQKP
# In short: as §1
# GABPA = target: T3, GABPA (Homo sapiens, UniProt Q06546 1-454)
# T3 sequence: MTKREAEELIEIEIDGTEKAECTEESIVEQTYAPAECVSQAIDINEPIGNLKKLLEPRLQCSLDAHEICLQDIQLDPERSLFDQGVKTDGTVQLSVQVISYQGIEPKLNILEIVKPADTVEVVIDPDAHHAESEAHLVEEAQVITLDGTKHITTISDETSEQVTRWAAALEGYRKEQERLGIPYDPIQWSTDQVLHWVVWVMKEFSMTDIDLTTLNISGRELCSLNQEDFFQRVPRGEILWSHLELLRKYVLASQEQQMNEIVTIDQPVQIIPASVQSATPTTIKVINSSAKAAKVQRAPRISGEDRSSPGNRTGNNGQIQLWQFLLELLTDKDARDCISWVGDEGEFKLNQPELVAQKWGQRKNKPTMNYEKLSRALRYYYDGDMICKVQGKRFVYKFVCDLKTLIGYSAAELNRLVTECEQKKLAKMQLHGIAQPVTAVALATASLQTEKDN
# In short: as §1
# ERG = target: T4, ERG (Homo sapiens, UniProt P11308 1-479)
# T4 sequence: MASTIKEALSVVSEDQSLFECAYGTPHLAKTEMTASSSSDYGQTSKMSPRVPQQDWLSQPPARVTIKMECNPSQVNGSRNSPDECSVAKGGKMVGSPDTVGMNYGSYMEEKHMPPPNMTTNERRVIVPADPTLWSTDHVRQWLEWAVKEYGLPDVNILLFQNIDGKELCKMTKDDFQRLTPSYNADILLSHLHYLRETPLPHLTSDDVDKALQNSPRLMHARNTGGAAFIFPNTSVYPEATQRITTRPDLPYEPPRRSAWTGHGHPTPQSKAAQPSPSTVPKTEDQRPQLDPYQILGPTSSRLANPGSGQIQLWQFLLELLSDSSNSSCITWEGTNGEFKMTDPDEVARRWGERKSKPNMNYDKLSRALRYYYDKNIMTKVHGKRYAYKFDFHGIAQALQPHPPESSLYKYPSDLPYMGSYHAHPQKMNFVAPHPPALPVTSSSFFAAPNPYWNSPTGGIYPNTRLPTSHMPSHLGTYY
# In short: as §1
# ELF1 = ELF1 (Homo sapiens, UniProt P32519 1-619)
# Chain of ELF1 (P32519 whole entry): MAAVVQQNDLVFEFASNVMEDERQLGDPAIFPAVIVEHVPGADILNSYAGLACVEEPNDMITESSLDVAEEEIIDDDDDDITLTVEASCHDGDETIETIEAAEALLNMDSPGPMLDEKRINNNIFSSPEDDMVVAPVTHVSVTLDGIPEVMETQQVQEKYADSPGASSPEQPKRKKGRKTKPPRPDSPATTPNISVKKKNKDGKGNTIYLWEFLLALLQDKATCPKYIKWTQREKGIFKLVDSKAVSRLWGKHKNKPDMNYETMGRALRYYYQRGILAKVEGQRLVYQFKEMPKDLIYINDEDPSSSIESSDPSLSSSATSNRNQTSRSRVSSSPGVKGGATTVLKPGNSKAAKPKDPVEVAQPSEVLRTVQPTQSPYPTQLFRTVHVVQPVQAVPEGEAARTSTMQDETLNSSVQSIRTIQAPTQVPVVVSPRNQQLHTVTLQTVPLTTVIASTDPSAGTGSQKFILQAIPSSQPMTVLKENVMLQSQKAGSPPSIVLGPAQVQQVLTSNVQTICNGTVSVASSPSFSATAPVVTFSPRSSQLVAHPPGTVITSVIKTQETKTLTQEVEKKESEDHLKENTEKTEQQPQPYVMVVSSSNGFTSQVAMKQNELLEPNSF
# In short: as §1
# EHF = target: T5, EHF (Homo sapiens, UniProt Q9NZC4 1-300)
# T5 sequence: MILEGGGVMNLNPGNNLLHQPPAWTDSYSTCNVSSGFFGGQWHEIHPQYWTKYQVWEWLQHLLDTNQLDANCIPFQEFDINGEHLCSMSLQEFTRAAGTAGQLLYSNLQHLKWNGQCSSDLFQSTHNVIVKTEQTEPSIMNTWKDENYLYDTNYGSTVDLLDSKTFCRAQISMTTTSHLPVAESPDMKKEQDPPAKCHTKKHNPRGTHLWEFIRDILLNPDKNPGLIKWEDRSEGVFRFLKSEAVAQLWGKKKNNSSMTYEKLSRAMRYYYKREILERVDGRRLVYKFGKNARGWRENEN
# In short: as §1
# SPIB = SPIB (Homo sapiens, UniProt Q01892 1-262)
# Chain of SPIB (Q01892 whole entry): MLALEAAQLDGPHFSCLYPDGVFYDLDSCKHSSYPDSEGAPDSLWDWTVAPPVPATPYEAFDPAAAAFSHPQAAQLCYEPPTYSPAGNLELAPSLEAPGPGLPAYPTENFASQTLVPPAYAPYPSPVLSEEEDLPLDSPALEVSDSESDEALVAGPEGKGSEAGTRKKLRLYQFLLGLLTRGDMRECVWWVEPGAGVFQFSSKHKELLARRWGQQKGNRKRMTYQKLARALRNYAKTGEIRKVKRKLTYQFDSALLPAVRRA
# In short: as §1
# FEV = target: T6, FEV (Homo sapiens, UniProt Q99581 1-238)
# T6 sequence: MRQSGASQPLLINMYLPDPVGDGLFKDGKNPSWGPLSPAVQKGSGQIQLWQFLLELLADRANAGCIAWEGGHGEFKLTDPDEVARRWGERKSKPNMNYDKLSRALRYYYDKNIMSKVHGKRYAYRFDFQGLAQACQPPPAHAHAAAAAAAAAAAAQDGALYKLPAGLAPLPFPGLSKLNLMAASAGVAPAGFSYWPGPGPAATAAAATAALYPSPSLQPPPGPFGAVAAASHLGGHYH
# In short: as §1
# ETV5 = ETV5 (Homo sapiens, UniProt P41161 1-510)
# Chain of ETV5 (P41161 whole entry): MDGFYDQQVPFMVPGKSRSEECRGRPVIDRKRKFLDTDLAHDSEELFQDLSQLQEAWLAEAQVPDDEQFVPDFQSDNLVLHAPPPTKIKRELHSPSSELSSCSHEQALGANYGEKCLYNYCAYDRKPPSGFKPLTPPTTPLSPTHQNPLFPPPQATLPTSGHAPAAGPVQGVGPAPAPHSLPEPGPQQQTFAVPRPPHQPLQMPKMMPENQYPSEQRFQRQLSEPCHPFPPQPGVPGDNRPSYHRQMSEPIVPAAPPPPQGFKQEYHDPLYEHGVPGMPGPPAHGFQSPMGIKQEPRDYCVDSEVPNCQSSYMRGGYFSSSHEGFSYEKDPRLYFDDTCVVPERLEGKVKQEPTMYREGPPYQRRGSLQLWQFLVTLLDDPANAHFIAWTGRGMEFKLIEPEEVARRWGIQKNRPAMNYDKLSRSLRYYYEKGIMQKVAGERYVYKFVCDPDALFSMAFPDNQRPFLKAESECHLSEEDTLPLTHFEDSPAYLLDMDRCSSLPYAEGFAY
# In short: as §1
# SPIC = target: T7, SPIC (Homo sapiens, UniProt Q8N5J4 1-248)
# T7 sequence: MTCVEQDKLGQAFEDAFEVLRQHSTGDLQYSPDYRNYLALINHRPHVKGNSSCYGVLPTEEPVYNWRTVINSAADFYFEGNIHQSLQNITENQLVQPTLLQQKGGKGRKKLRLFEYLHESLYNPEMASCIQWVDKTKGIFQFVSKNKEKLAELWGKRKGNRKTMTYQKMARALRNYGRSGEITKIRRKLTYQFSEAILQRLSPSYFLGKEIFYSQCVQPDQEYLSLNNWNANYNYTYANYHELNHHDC
# In short: as §1
# ELF4 = ELF4 (Homo sapiens, UniProt Q99607 1-663)
# Chain of ELF4 (Q99607 whole entry): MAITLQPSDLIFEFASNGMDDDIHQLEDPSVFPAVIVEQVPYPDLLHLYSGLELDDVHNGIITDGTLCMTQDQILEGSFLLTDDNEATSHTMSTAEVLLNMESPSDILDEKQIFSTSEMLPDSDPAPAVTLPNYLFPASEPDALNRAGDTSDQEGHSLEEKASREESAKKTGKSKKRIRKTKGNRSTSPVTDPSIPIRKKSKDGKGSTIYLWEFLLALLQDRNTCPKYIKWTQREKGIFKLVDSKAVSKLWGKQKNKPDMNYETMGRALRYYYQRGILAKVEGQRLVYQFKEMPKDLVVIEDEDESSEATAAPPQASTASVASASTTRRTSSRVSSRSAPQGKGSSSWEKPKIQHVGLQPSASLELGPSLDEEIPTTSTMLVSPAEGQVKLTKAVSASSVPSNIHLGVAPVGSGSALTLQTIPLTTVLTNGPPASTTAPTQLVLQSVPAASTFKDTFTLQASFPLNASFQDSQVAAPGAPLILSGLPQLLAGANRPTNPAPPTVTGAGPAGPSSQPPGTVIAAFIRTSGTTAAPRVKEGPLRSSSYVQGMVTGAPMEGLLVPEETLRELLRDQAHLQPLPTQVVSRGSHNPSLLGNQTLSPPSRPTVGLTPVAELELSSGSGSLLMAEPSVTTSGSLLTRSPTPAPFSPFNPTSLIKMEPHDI
# In short: as §1
# ERF = target: T8, ERF (Homo sapiens, UniProt P50548 1-548)
# T8 sequence: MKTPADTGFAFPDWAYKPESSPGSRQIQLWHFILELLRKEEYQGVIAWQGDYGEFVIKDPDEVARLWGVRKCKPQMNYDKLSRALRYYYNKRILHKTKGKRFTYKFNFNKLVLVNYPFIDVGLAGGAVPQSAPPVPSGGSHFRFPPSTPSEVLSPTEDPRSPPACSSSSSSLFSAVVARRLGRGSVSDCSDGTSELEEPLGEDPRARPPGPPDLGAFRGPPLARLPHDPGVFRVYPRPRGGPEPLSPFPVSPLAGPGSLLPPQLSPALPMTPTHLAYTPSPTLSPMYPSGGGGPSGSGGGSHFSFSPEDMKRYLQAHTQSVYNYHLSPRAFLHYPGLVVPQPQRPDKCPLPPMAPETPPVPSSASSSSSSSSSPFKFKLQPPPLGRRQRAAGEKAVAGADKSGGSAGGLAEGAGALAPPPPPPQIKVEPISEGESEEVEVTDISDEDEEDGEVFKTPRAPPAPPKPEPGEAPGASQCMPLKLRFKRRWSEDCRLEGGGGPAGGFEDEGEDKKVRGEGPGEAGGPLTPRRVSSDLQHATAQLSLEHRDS
# In short: as §1
# ETV3L = target: T9, ETV3L (Homo sapiens, UniProt Q6ZN32 1-361)
# T9 sequence: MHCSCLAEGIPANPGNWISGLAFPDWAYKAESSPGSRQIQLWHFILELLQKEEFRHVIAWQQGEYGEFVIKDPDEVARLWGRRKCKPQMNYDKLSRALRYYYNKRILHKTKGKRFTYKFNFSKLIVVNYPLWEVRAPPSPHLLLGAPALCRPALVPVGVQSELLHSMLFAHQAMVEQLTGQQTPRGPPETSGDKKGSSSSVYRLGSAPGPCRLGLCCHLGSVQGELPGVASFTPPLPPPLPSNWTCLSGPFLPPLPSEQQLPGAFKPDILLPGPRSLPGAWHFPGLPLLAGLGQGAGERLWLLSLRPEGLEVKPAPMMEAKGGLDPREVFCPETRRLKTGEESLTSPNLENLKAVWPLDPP
# In short: as §1
# ETS2 = target: T10, ETS2 (Homo sapiens, UniProt P15036 1-469)
# T10 sequence: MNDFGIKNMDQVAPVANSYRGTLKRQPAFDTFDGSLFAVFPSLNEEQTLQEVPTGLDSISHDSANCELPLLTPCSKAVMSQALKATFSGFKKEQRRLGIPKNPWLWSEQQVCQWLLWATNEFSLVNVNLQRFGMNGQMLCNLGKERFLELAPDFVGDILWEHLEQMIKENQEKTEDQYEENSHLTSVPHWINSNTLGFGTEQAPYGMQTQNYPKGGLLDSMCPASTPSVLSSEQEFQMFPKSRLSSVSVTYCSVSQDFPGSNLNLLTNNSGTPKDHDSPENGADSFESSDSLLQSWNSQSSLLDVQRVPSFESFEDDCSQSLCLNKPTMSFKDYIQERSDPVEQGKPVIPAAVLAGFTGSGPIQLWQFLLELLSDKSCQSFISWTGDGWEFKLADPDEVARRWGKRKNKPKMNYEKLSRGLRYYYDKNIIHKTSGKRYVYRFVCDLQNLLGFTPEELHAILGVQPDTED
# In short: as §1
# SPDEF = target: T11, SPDEF (Homo sapiens, UniProt O95238 1-335)
# T11 sequence: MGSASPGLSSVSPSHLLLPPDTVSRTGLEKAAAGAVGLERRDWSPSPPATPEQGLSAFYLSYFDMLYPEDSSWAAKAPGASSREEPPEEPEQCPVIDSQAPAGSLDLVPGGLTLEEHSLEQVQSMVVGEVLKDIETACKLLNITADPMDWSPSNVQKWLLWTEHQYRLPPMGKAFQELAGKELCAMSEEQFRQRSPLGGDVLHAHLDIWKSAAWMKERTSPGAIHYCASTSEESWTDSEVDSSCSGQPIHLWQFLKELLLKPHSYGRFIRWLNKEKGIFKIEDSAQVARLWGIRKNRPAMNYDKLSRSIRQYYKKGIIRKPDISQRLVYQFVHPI
# In short: as §1
# ETV3 = target: T12, ETV3 (Homo sapiens, UniProt P41162-2 1-143)
# T12 sequence: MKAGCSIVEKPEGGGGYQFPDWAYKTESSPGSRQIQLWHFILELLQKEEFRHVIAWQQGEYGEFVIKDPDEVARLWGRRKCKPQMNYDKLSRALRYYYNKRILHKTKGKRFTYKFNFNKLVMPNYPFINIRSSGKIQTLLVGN
# In short: as §1
# ETV6 = ETV6 (Homo sapiens, UniProt P41212 1-452)
# Chain of ETV6 (P41212 whole entry): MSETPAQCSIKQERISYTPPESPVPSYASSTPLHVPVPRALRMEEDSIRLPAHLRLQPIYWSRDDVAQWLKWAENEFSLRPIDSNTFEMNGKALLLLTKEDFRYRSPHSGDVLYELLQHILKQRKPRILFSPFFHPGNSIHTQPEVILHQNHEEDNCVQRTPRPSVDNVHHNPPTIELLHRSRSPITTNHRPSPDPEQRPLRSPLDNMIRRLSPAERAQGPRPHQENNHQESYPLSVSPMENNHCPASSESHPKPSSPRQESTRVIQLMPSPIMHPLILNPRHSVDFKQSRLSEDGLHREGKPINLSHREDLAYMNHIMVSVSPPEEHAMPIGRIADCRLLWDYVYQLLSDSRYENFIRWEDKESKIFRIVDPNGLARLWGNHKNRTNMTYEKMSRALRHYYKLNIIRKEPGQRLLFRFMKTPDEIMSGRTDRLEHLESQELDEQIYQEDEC
# In short: as §1
sequence,measurement,setting,value
CCGCTG,binding signal,FLI1,"1.13 fold enrichment (6-mer frequency, TF over GST control)"
same,binding signal,ELK1,"1.03 fold enrichment (6-mer frequency, TF over GST control)"
same,binding signal,GABPA,"1.02 fold enrichment (6-mer frequency, TF over GST control)"
same,binding signal,ERG,"1.05 fold enrichment (6-mer frequency, TF over GST control)"
same,binding signal,ELF1,"1 fold enrichment (6-mer frequency, TF over GST control)"
same,binding signal,EHF,"1.05 fold enrichment (6-mer frequency, TF over GST control)"
same,binding signal,SPIB,"1.07 fold enrichment (6-mer frequency, TF over GST control)"
same,binding signal,FEV,"1.11 fold enrichment (6-mer frequency, TF over GST control)"
same,binding signal,ETV5,"1.06 fold enrichment (6-mer frequency, TF over GST control)"
same,binding signal,SPIC,"1.08 fold enrichment (6-mer frequency, TF over GST control)"
same,binding signal,ELF4,"1.06 fold enrichment (6-mer frequency, TF over GST control)"
same,binding signal,ERF,"1.03 fold enrichment (6-mer frequency, TF over GST control)"
same,binding signal,ETV3L,"1.04 fold enrichment (6-mer frequency, TF over GST control)"
same,binding signal,ETS2,"1.06 fold enrichment (6-mer frequency, TF over GST control)"
same,binding signal,SPDEF,"1.01 fold enrichment (6-mer frequency, TF over GST control)"
same,binding signal,ETV3,"1.08 fold enrichment (6-mer frequency, TF over GST control)"
same,binding signal,ETV6,"1.11 fold enrichment (6-mer frequency, TF over GST control)"
